The results in this text go back to ChEMBL document CHEMBL3433997, “St. Jude Leishmania screening dataset” (2016).

Holding throughout (assay type): functional
The target of assay [1] is Solute carrier family 2, facilitated glucose transporter member 1 (Homo sapiens) (UniProt P11166). Kind of assay: ST_JUDE_LEISH: Cytotoxicity at 2uM final concentration against transgenic Leishmania Mexicana promastigotes LmGLUT1 that are glucose transport deficient and complemented with the human glucose transporter GLUT1. Activity is measured by DNA content using SYBR green in vitro.

Assay [2] has as its target Hexose transporter 1 (Plasmodium falciparum) (UniProt O97467). The assay can be described thus: ST_JUDE_LEISH: Cytotoxicity at 2uM final concentration against transgenic Leishmania Mexicana promastigotes LmPfHT that are glucose transport deficient and complemented with the Plasmodium falciparum hexose transporter. Activity is measured by DNA content using SYBR green in vitro.

Assay [3] has as its target Glucose transporter (Leishmania mexicana) (UniProt O61059). Kind of assay: ST_JUDE_LEISH: Cytotoxicity at 2uM final concentration against transgenic Leishmania Mexicana promastigotes LmGT2 that are glucose transport deficient and complemented with the L. Mexicana glucose transporter 2. Activity is measured by DNA content using SYBR green in vitro.

Chain of Solute carrier family 2, facilitated glucose transporter member 1 (Homo sapiens) (P11166 whole entry): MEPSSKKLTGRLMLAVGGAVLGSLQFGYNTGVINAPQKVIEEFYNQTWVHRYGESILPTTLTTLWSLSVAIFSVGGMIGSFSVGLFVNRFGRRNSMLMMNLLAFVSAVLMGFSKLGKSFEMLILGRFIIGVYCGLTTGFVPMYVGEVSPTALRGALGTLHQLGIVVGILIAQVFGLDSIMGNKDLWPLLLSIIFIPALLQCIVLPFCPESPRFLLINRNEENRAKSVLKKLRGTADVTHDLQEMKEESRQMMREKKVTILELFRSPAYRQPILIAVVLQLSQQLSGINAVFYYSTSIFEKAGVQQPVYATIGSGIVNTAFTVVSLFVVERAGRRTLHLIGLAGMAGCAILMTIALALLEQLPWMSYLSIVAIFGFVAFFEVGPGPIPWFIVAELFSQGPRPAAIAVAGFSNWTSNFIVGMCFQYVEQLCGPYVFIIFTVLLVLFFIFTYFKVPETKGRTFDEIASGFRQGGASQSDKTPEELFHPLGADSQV

One may read the inhibition as the change of the read-out against control, counted positive when it falls. With `N#Cc1ccc(N2CCN(Cc3ccc(-c4ccc(-c5nc6cc(F)ccc6[nH]5)s4)cc3)CC2)nc1`, the figures for the inhibition in assay [1], in assay [2] and in assay [3] were 6.42%, 5.07% and 4.78%, respectively.

`Cc1cc(-c2ccc(CNCc3ccsc3)cc2)ccc1S(=O)(=O)NCCN1CCCC1`: the inhibition in assay [1] was 61.3%; in assay [2] it was 21.9%; in assay [3], -0.36%.

Regarding `COc1ccccc1NC(=O)Nc1cccc(-c2ccc(-c3nc4cc(C(F)(F)F)ccc4[nH]3)cc2)c1`, the results for the inhibition in assay [1], in assay [2] and in assay [3] were 2.16%, 2.07% and 0.72%, respectively.

On to `CC(C)CCNCc1ccc(OCc2cccc(C(=O)Nc3ccccc3)c2)c(I)c1`, for which the inhibition in assay [1] was found to be 3.34%; in assay [2], 3.14%; in assay [3] it was 1.47%.

For the molecule `Cn1nc(-c2ccc(NC(=O)Nc3cc(C(F)(F)F)ccc3F)cc2)c2cnc(NCCCCN3CCCC3)nc21`, the inhibition in assay [1] is 3.73%; in assay [2] it was 4.39%; in assay [3], 4.25%.

As to `CCCCOP(=O)(OCCCC)C(=Cc1ccc(O)c2ccccc12)P(=O)(OCCCC)OCCCC`, the inhibition in assay [1] stood at 5.02%; in assay [2], 4.67%; in assay [3], 5.24%.

For `c1ccc(C(c2ccccc2)N2CCN(C(c3cccnc3)c3nnnn3C3CCCC3)CC2)cc1` (stereo not drawn), the inhibition in assay [1] is 4.64%; in assay [2], -0.82%; in assay [3] it was -1.23%.

As for `CS(=O)(=O)CCNCc1ccc(-c2ccc3c(Nc4ccc(Cl)cc4F)ccnc3c2)o1`, the values for the inhibition in assay [1], in assay [2] and in assay [3] were 2.59%, 3.39% and 4.36%, respectively.

As to `CCCc1c(C(=O)OCC)c2cc(O)ccc2n1-c1ccc(OC)cc1`, the inhibition in assay [1] amounted to 5.29%; in assay [2], 6.77%; in assay [3] it was 4.32%.

`COc1cc(SC)ccc1C(=O)N1CC(C)CC(C)C1` (stereo not drawn): the values for the inhibition in assay [1], in assay [2] and in assay [3] were 11.1%, 11.1% and 9.2%, respectively.

As for `O=C(Nc1cccc(CN2CCCN(Cc3ccc(O)cc3)CC2)c1)c1cc2ccccc2s1`, the inhibition was -1.48% in assay [1], 1.71% in assay [2] and -2.92% in assay [3].

For the molecule `CCN(CC)CCN(Cc1ccc(-c2ccc(Br)cc2)cc1)C(=O)Cn1c(CCc2cccc(F)c2F)nc(=O)c2ccccc21`, the inhibition was found to be 2.2% in assay [1], 3.29% in assay [2] and 6.05% in assay [3].

Regarding `COc1ccc(CNC2CCN(C)CC2)cc1-c1ccc(S(=O)(=O)NC2CCC2)s1`, the inhibition in assay [1] was determined as 1.49%; in assay [2], 4.46%; in assay [3], 0.46%.

For `COc1cc(NC2=C(c3ccccc3)C(=O)c3ccccc32)ccn1`, the inhibition in assay [1] came to 4.66%; in assay [2] it was 2.03%; in assay [3] it was 1.41%.

Regarding `CCNc1cc(C(=O)N[C@@H](Cc2ccccc2)[C@H](O)CNC23CCC(CC2)CC3)cc(N2CCCCS2(=O)=O)c1`, the inhibition in assay [1] turned out to be 0.73%; in assay [2] it was 0.04%; in assay [3], 0.09%.

As to `COc1c(C2CCN(CCCCNC(=O)c3ccc(-c4ccc(C#N)cc4)cc3)CC2)ccc2c1C(C)(C)CCC2(C)C`, the inhibition in assay [1] is 1.57%; in assay [2] it was 2.62%; in assay [3], -0.67%.

Turning to `O=C(N[C@@H](Cc1ccccc1)CN1CCC(Oc2ccc(F)cc2)CC1)c1ccc(OCCCN2CCCCC2)cc1`, the values for the inhibition in assay [1], in assay [2] and in assay [3] were 30.5%, 10.5% and 13.4%, respectively.

On to `COc1cc(OC)c(NC(=O)C2c3ccccc3C(=O)N(C)C2c2cccs2)cc1Cl` (stereo not drawn), for which the values for the inhibition in assay [1], in assay [2] and in assay [3] were 2.2%, 5.87% and 5.98%, respectively.

Regarding `Cn1c(NC(=O)c2ccc(CNC(=O)c3ccc(O)c(-c4ccc(Cl)c(Cl)c4)c3)cc2)nc2ccccc21`, the inhibition in assay [1] was determined as 4.29%; in assay [2] it was 3.37%; in assay [3], 3.29%.

As for `COc1cc(NC(=O)c2c(-c3c(Cl)cccc3Cl)noc2C)c(OC)cc1Cl`, the inhibition in assay [1] stood at 3%; in assay [2], 4.65%; in assay [3] it was 3.12%.

Take `COC(=O)c1cccc(CNCc2cccc(-c3ccc(-c4nc5cc(C(F)(F)F)ccc5[nH]4)cc3)c2)c1`: the inhibition in assay [1] was 2.29%; in assay [2], 3.53%; in assay [3] it was 2.66%.

`NC1=NC(c2ccccc2)(c2ccccn2)C(=O)N1CCCc1ccccc1` (stereo not drawn): the inhibition in assay [1] came out at 6.44%; in assay [2] it was 2.19%; in assay [3], 1.77%.

With `COc1ccc(Nc2nc(N3CCCC3)c3ccccc3n2)cc1`, the inhibition is 17.6% in assay [1], 19.6% in assay [2] and 14.3% in assay [3].

As to `CCCOc1ccc(CCCON2C(N)=NC(N)=NC2(C)C)cc1`, the results for the inhibition in assay [1], in assay [2] and in assay [3] were 7.95%, 13% and 6.99%, respectively.

As for `CN(C)CCN(C)Cc1cccc(-c2ccc3c(Nc4cc(O)c(Cl)cc4F)ccnc3c2)c1`, the inhibition in assay [1] is 1.45%; in assay [2], -0.99%; in assay [3], -2.95%.

`COc1ccc(-c2c(C(F)(F)F)nn(C)c2NC(=O)Nc2ccc(F)cc2F)cc1`: the values for the inhibition in assay [1], in assay [2] and in assay [3] were -1.15%, -0.84% and 1.24%, respectively.

`OC(CNCc1ccccc1)c1cc(OCc2ccccc2)cc(OCc2ccccc2)c1` (stereo not drawn): the inhibition in assay [1] was -0.14%; in assay [2], -1.19%; in assay [3], -0.63%.

In the case of `Cc1noc(C)c1-c1ccc(C(=C2CCCCCCC2)c2ccc(O)cc2)cc1`, the figures for the inhibition in assay [1], in assay [2] and in assay [3] were -4.06%, -2.9% and 5.39%, respectively.

`C=CCOC(=O)N1CCC(CNCc2ccc(-c3cccc(-c4nc5cccc(C)c5[nH]4)c3)cc2)C1` (stereo not drawn): the inhibition in assay [1] was -0.46%; in assay [2], -0.4%; in assay [3], -2.77%.

In the case of `COc1cc2nc(NCCc3ccccc3)nc(NC(C)c3ccccc3)c2cc1OC` (stereo not drawn), the inhibition in assay [1] amounted to 7.18%; in assay [2] it was 6.76%; in assay [3], 3.19%.

With `Cc1cnc(-c2ccc(NC(=O)N3CCc4cc5nccc(N6CCN7CCC[C@H]7C6)c5cc43)c3ccccc23)o1`, the inhibition in assay [1] came out at 3.29%; in assay [2], 3.79%; in assay [3] it was 4.04%.

As for `Cc1nc(N)nc(N)c1-c1cc(Cl)c(Cl)c(Cl)c1`, the figures for the inhibition in assay [1], in assay [2] and in assay [3] were 0.4%, 0.89% and 1.22%, respectively.

Regarding `CCCN(CCC)C(=O)c1cc(-c2cccc(C)c2)nc2ccccc12`, the inhibition in assay [1] is 2.62%; in assay [2], 0.69%; in assay [3] it was -1.61%.

For `FC(F)(F)c1ccc2c(C=Cc3ccncc3)c[nH]c2c1`, the values for the inhibition in assay [1], in assay [2] and in assay [3] were 3.67%, 3.37% and 4.76%, respectively.

On to `CN(C(=O)C1(c2ccc(Cl)cc2)CC1)C1CCN(CCCCCNC(=O)/C=C/c2ccc(Cl)c(Cl)c2)CC1`, for which the inhibition was 0.14% in assay [1], -0.37% in assay [2] and 4.56% in assay [3].

As to `CS(=O)(=O)c1cccc2sc(N3CCN(C(=O)c4ccc([N+](=O)[O-])o4)CC3)nc12`, the inhibition amounted to 35.6% in assay [1], 23.7% in assay [2] and 3.97% in assay [3].
